# Measured values taken from PubChem BioAssay (NCATS).
# Inconclusive results are not listed. A call without a number means that no potency is given here. The source made the active and inactive calls. The call rests on the fitted dose curve; in most records, active means well fitted inhibition curve with a large enough effect; inconclusive means small, poorly fitted or top-dose-only effect; inactive means flat fitted curve, though single readings scatter.
# Biological target: Calcium and integrin-binding protein 1 (Homo sapiens) (UniProt Q99828)
# Sequence (Q99828 whole entry, looked up): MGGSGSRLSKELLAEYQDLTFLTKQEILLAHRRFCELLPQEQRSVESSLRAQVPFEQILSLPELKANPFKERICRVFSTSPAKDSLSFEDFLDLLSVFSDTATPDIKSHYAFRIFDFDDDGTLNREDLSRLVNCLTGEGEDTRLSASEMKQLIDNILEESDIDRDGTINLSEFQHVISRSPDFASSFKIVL
# Assay: Primary qHTS for Identification of Calcium Integrin Binding Protein 1 (CIB1) Competitor (AID 1508620)
# Details: CIB1-GST / FITC-alphaIIb peptide fluorescence polarization; series mostly up to 114 µM
# Outline: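 CIB1-GST (1 uM final) and compound incubated 15 min at room temperature before adding FITC-alphaIIb peptide tracer (100 nM final). Competition for binding read by fluorescence polarization (ex 480, em 540) after another 15 min at room temperature.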
# Potency means the concentration at half of the fitted maximal effect.
row,Compound,Potency
1,c1ccc(-n2ccc(-c3nnc4n3CCCCC4)c2)cc1,79.4 µM (active)
2,NC(=O)C1CCN(c2ncc(Br)s2)CC1,39.8 µM (active)
3,Cc1noc(C)c1-c1ccc2ncnc(NCc3ccc(Br)cc3)c2c1,inactive
4,CN(C(=O)c1cccs1)c1cccnc1,50.1 µM (active)
5,CC(=O)NC(c1cccs1)c1cc(Br)c2cccnc2c1O (centres undefined),inactive
6,Cc1ccc2nc3sc(C(=O)NCc4ccco4)cc3cc2c1,inactive
7,O=C(O)c1ccc(O)c2ncc(-c3n[nH]nc3-c3ccccc3)cc12,inactive
8,CC1(C)OB(c2ccc(O)c3ncc(N4CCNCC4)cc23)OC1(C)C,50.1 µM (active)
9,CC(C)(C)c1ccc(-n2cnc3cc(C(=O)N4CCCCC4)ccc32)cc1,inactive
10,Cc1cc(C)n2ncc(C(=O)Nc3cccc(C#N)c3)c2n1,inactive
11,Cc1ccccc1-c1nnc(NC(=O)Nc2ccc3ccccc3c2)s1,inactive
12,NC[C@@H](O)c1ccc(O)c(O)c1,inactive
13,Cc1ccc(CNc2ncnc3ccc(-c4ccc([C@@H](C)O)o4)cc23)o1,inactive
14,N#Cc1nc(Nc2ccc3ccccc3c2)nc(NC2CCCC2)n1,inactive
15,O=C(O)c1ccccc1SC1=NS(=O)(=O)c2ccccc21,inactive
16,O=S(=O)(Nc1nccs1)c1ccc(Nc2nc(-c3ccccc3)cs2)cc1,50.1 µM (active)
17,c1nc(NCC2CC2)c2cc(-c3ccc4c(c3)OCO4)ccc2n1,inactive
18,CCOc1ccc(CCNC(=O)c2ccnn2Cc2cccc(C)c2)cc1OCC,inactive
19,Cc1cc(C(=O)Nc2ccc(NC(=O)Cc3ccc(Cl)c(Cl)c3)cc2)no1,inactive
